Reference: ChEMBL document CHEMBL4888484, “Replenishing the malaria drug discovery pipeline: Screening and hit evaluation of the MMV Hit Generation Library 1 (HGL1) against asexual blood stage Plasmodium falciparum ,using a nano luciferase reporter read-out” (2022)
In all, about 4,800 compounds went through this assay and about 420 (8.8%) showed an effect of 50% or more. This excerpt belongs to a sample that is enriched for strong results.

These compounds were tested on Plasmodium falciparum (assay: Confirmatory screen in NF54 nanoGlo assay, in single point, at 2uM, 72h). Details: timepoint 72 hour.
Type: functional, Erythrocyte
For `Cc1oc2ncn(CCN3CCCC3)c(=O)c2c1C(=O)Nc1ccc(C#N)cc1`, the “% Inhibition” value was 34%. For `O=c1cc(N2CCN(C3CCCC3)CC2)cnn1Cc1ccccc1`, the “% Inhibition” value was -13%. In the case of `CCCCN(CC)CCNC(=O)C1CCN(C2=NS(=O)(=O)C(c3ccc(OC)cc3)=C2C)CC1`, the “% Inhibition” value is reported as 32%. `Cc1cc(N2C(=O)CCS2(=O)=O)ccc1S(=O)(=O)NC1CCCC1` was tested, and the “% Inhibition” value was 7%. With `CC(C)N(CC(=O)Nc1nccs1)Cc1ccccn1` the “% Inhibition” value was 68%. `Cc1nn(C)c(C)c1S(=O)(=O)N1CCCN(c2ccc(F)c(F)c2)CC1` was tested, and the “% Inhibition” value was 3%. In the case of `Cc1cc(N(C)CCC2CC2)nc([C@H](C)N(C)CCC2CC2)n1`, the “% Inhibition” value is reported as 52%. For `COc1cccc(N2C(=O)N[C@H](C)C2=O)c1`, the “% Inhibition” value was 8%. With `Cc1nn(C)cc1NC(=O)N[C@H]1CCCC[C@@H]1O` the “% Inhibition” value was -9%. `Cc1ccc(S(=O)(=O)N2CCN(C(=O)N3CCOCC3)[C@@H]2C)cc1` was tested, and the “% Inhibition” value was -8%. For `CCn1c(=O)c(N2CCC[C@H](C(=O)NCc3ccccc3OC)C2)nc2cccnc21`, the “% Inhibition” value was -7%. For `Cc1ccccc1Cn1cnc2c1c(=O)n(C1CCCCC1)c(=O)n2-c1ccccc1Cl`, the “% Inhibition” value was 78%. With `O=C1N[C@H]2C[C@@H](C(=O)NC[C@H]3O[C@H](CCOc4cc(-c5ccccc5)ccc41)CC[C@@H]3O)N(Cc1ccc(Cl)c(F)c1)C2` the “% Inhibition” value was -1%. For `Cc1cc(NC(=O)Cn2ncnc2-c2cccc(C#N)c2)n(C)n1`, the “% Inhibition” value was -1%. `CCOc1ncccc1CNC(=O)CNC(C)=O` was tested, and the “% Inhibition” value was 3%. For `CC[C@H](C)[C@H](NC(=O)c1ccc(Br)c(F)c1)C(=O)O`, the “% Inhibition” value was -8%. In the case of `COc1cccc(Cn2nc3ccc(S(=O)(=O)N4CCCC4)cn3c2=O)c1`, the “% Inhibition” value is reported as 2%. `O=C(Nc1ncc(CCO)s1)[C@@H]1CCCN1C(=O)Cc1cccs1` was tested, and the “% Inhibition” value was 0%. `Cc1nn(-c2nc3ccccc3[nH]2)c(O)c1Cc1ccccc1` was tested, and the “% Inhibition” value was 2%. For `COc1ccc(OC)c(NC(=O)Cn2cnc3nc(N4CCOCC4)ncc3c2=O)c1`, the “% Inhibition” value was 8%. For `Cn1nnnc1NC/C=C/c1ccccc1`, the “% Inhibition” value was -4%. `Cc1nc(N)nc(C)c1C(=O)Nc1ccc(Nc2ncccn2)cc1` was tested, and the “% Inhibition” value was 46%. In the case of `CCC(CC)c1ccc([C@H]2N(C(=O)c3ccc(C)cc3)CCN2S(=O)(=O)c2ccccc2)cc1`, the “% Inhibition” value is reported as -2%. `O=S(=O)(Nc1cccc2cccnc12)c1cccs1` was tested, and the “% Inhibition” value was 60%. In the case of `O=C(c1cnc2ccc(F)cc2c1N1CCC(Cc2ccccc2)CC1)N1CCCC1`, the “% Inhibition” value is reported as 2%. With `CCOc1ccccc1NC(=O)Cc1c(C)nc2nc(-c3cccnc3)nn2c1C` the “% Inhibition” value was 0%. With `CN1CC[C@H](CN(C)Cc2ccc3cc(O)ccc3c2)C1` the “% Inhibition” value was 9%. In the case of `Cc1cc(=O)[nH]c(-n2nc(C3CC3)cc2NC(=O)c2ccc(C(C)(C)C)cc2)n1`, the “% Inhibition” value is reported as 57%. For `C[C@@H]1CN(C[C@@H]2CN(CCOCc3ccccc3)C[C@@H]2CO)C[C@H](C)O1`, the “% Inhibition” value was -5%.
